Screening data deposited in PubChem by National Center for Advancing Translational Sciences (NCATS).
A selection: hits, their analogues and other compounds. The true share with any hit is near 11%.
NIH3T3 tox: NIH 3T3 cell cytotoxicity; NIH 3T3 viability, CellTiter-Glo ATP luminescence, 48-72 h; AID 1345082; hit rate 4.3% among 94,000; Potency, µM (titrated, usually from 96.7 µM), actives largely listed as inhibitors; further: nearly all actives have a fitted effect of over 55% in size
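ATP-dependent luminescence (CellTiter-Glo) served as the viability signal for NIH 3T3 cells treated with compound for 48 or 72 hr at 37 °C.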
NPR1 antag: blocks ANP-stimulated signaling of human Npr1 receptor; P16066; HEK293 hNpr1 GloSensor cGMP, ANP-stimulated luminescence; Potency, µM (top dose mostly 46.3 µM), actives largely listed as inhibitors; hit rate 1.6% among 76,000; calls by dose curve; further: nearly all actives have a fitted effect of over 60% in size
Target sequence (P16066 whole entry, looked up): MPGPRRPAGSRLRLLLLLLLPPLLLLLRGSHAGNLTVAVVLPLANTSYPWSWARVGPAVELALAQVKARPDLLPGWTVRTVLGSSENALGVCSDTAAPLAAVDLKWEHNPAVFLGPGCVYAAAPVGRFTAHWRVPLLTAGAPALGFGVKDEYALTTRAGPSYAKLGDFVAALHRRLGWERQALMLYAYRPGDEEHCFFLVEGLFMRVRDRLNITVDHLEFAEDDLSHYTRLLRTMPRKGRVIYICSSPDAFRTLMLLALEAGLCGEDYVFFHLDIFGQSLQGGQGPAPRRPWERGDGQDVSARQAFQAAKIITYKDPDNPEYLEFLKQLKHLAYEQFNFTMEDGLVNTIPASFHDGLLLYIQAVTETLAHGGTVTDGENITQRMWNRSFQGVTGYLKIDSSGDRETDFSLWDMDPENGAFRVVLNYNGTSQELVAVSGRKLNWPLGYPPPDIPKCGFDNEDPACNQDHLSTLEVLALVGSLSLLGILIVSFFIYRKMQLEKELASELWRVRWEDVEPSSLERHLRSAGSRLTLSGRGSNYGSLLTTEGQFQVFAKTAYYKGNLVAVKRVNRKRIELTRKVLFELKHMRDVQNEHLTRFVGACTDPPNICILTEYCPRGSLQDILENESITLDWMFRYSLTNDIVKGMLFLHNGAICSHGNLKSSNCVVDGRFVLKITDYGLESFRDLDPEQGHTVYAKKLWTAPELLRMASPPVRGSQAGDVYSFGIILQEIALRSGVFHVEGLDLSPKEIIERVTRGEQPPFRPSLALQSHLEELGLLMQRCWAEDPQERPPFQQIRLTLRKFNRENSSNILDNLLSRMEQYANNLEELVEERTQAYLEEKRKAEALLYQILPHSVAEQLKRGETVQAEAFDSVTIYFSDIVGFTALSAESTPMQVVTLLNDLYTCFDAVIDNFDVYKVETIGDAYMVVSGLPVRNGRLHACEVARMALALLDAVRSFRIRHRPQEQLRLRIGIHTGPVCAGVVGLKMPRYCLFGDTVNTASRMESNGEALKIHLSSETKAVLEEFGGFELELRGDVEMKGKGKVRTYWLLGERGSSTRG
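Compound pre-incubated 30 min at room temperature on GloSensor-loaded HEK293 cells stably carrying hNpr1 and the pGS-40F cGMP biosensor. Stimulation uses hNppA at 0.1 nM final; luminescence is taken at baseline and 20 min post-agonist.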
HEK293 tox: kills HEK 293 cells | HEK 293 viability, ATP luminescence (CellTiter-Glo), 48-72 h | Potency, µM (titrated, usually from 115 µM), most hits filed as inhibitors | hit rate 6.6% among 94,000 | AID 1345083; further: nearly all actives have a fitted effect of over 60% in size
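HEK 293 cells at 250 cells/well were exposed to compounds by pintool transfer for 48 or 72 hr at 37 degree Celsius, 5% CO2. Viability was read as ATP-coupled luminescence with CellTiter-Glo after 10 min at room temperature.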
Luciferase inh: inhibitors of firefly (Photinus pyralis) luciferase. P08659. purified P. pyralis luciferase, luminescence, biochemical. Potency, µM (doses to about 115 µM), actives largely listed as inhibitors. hit rate 2.5% among 76,000; further: nearly all actives have a fitted effect of over 65% in size
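Luminescence read by CCD imaging after purified firefly luciferase (10nM final) was added to substrate buffer holding 10uM D-luciferin and 10uM ATP, pH 7.5, pre-dosed with compound.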
Numbers stand for hits; . = inactive; ? = inconclusive; / = no result shown. Unless noted, the call rests on the fitted dose curve; in most records, active means well fitted curve in the direction sought with a large enough effect; inconclusive means small, poorly fitted or top-dose-only effect, or another doubt; inactive means no such curve, though single readings can be large; an effect the other way counts as inactive or inconclusive.

SMILES	NIH3T3 tox	NPR1 antag	HEK293 tox	Luciferase inh
CCc1noc(-c2cn(C3CCN(C(=O)c4ccc(OC)c(F)c4)C3)nn2)n1 (centres undefined)	.	.	.	.
O=C(NC1CCCC1)N1CC(Oc2cccc(-c3nc(-c4ccccc4)no3)c2)C1	?	.	?	.
Cc1ccsc1C(=O)N1CCOc2ccc(CN3CCc4ccccc4C3)cc2C1	?	.	35µM	.
O=C(Nc1ccccc1)N[C@H]1CO[C@H]2[C@@H]1OC[C@@H]2n1cc(CC2CCCCC2)nn1	?	.	.	.
COCCN1C(=O)CCc2cc(NC(=O)c3ccc4c(c3)OCO4)ccc21	.	.	?	40µM
CN(C)c1ccc(C(=O)N2CCCN(c3cc(-c4ccc(Cl)cc4)[nH]n3)CC2)cc1	?	?	?	.
CC(=O)N1CCCC1C(=O)Nc1ccc(-c2nc3ccccc3o2)cc1 (centres undefined)	.	.	?	16µM
CCNC(=O)N[C@@H]1C=C[C@@H](c2c(C)nn(-c3ccc(C(C)(C)C)cc3)c2C)C1	?	32µM	35µM	?
O=C(NCC(=O)N1CCC(c2ccccc2)CC1)c1cccc(-c2ccc(C(F)(F)F)cc2)c1	?	/	10µM	/
CC(C)C[C@@H]1N[C@H](C(=O)N2CCOCC2)Cc2c[nH]c3cccc1c23	.	.	.	.
COCCN1C(=O)CCc2cc(NC(=O)COC)ccc21	.	.	.	.
CNC(=O)c1cc2cc(-c3c(C)noc3C)nc(-c3ccccc3C)c2o1	11.2µM	.	?	.
CN(C)c1ccc(C(=O)NC2CCCN(c3cc(-c4ccccc4)[nH]n3)C2)cc1 (centres undefined)	?	.	?	28.2µM
c1cc(-c2nc3c(c(NCc4cn5c(n4)SCC5)n2)CCNCC3)ccn1	?	.	20µM	.
Cc1ccsc1C(=O)N1CCC(n2cc(-c3nc(-c4ccccc4)no3)nn2)CC1	.	?	40µM	.
O=C(c1ccccc1Cl)N1CCc2nc(-c3ccccc3)nc(-c3ccc(Cl)cc3)c2C1	?	.	?	.
CS(=O)(=O)N1CCc2ccc(C(=O)Nc3ccc(F)cc3)cc21	.	?	?	8.9µM
CN(C)c1ccc(CN[C@H]2CC(C)(C)[C@@H]3C[C@@](C)(O)CC[C@]23CCC(=O)NCCc2c[nH]c3ccccc23)cc1	18µM	.	18µM	.
CO[C@@H]1CO[C@H]2[C@@H]1OC[C@@H]2NC(=S)Nc1ccc(Cl)cc1	.	.	.	?
CC1CCC2(CC1)NC(=O)N(CC(=O)Nc1ccc(C(C)C)cc1)C2=O (centres undefined)	?	.	28µM	.
O=C(O)c1ccccc1CN1CCC2(Cc3ccccc3CNC2=O)C1 (centres undefined)	.	/	.	/
Cc1ccc(-c2cc(N3CCC(CNC(=O)c4cccc(N(C)C)c4)CC3)n[nH]2)cc1	?	.	?	?
COCc1ccc2c(c1)c(OC(C)(C)C(=O)NC1CCC(O)CC1)nn2CCC(C)C (centres undefined)	12.6µM	.	?	.
COc1ccc(-c2ccnc3nc(-c4cccs4)nn23)cc1OC	7.1µM	.	?	.
CN(C)CCN(C)C(=O)c1ccc2c(c1)NC(C)(COc1ccccc1)CO2 (centres undefined)	89.1µM	.	?	.
SMILES	NIH3T3 tox	NPR1 antag	HEK293 tox	Luciferase inh
CCN1C(=O)CCc2cc(NC(=O)c3cncc(Br)c3)ccc21	.	.	?	.
O=C(Cc1c[nH]c2ccccc12)N1CCCN(c2cc(-c3ccc(Cl)cc3)[nH]n2)CC1	35µM	?	45µM	.
CNC(=O)CCn1ncc2cc(OC3CCc4cccc(-c5cccnc5)c43)ccc21 (centres undefined)	?	.	100µM	.
CC(C)CC(=O)N1CCCC(c2noc(COc3ccccc3)n2)C1 (centres undefined)	?	.	?	.
FC(F)(F)c1cccc(-c2nccn3c(C4CN(Cc5ccc6cn[nH]c6c5)C4)ncc23)c1	40µM	.	45µM	.
CN(CC(=O)O)C(=O)[C@H]1C[C@@](C)(C(=O)O)N(C)[C@H]1c1ccc(Cl)cc1	.	.	.	.
CNC(=O)CCn1ncc2cc(OC3CCc4cccc(-c5ccncc5)c43)ccc21 (centres undefined)	?	.	100µM	.
O=C([C@@H]1C[C@H](Oc2ccccc2)CN1C(=O)CC1CCCC1)N1CCCC1	32µM	.	.	.
CC1(CCCCc2ccccc2)COc2ccc(C(=O)NCc3ccncc3)cc2N1 (centres undefined)	?	?	89µM	.
O=c1c2nc(-c3ccoc3)ccc2ncn1-c1ccc(F)cc1F	?	.	?	.
O=C(C1CCCN1C(=O)c1ccc(F)cc1)N1CCC(c2nc3ccncc3[nH]2)C1 (centres undefined)	.	/	.	/
COc1ccccc1-c1cccc(CN2CCC(NC(=O)N(C)C)CC2)c1	?	/	79µM	/
Cc1nc2c(c(-c3ccc(Cl)cc3)n1)CN([S+](=O)([O-])c1ccccc1)CC2	?	.	.	.
CCOc1ccc(C(=O)N2CCCN(c3cc(-c4ccc(OC)cc4)[nH]n3)CC2)cc1OCC	.	.	?	.
